# Where “and” joins values, the source holds several entries; their conditions need not be identical. Equal entries are not always repeated. The source holds several records for some structures; these can differ, active in one and inactive in another. Calls of active or inactive are those of the source.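 How the source made its calls, unless noted: active means inhibition at or above 50% relative to wild type and mutant plate controls; inactive means inhibition below 50%.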
# Key:
# [1] = inhibitors of TNFa-induced NFkB p65 translocation, primary screen, imaging, HUVEC, MLSMR starter and 10KST1 sets (AID 438;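 active means inhibition above 20% together with a positive visual image hit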;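 further: compound added about 3h40 before a 20 min TNFalpha stimulation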;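 on inhibition: signal is the nuclear over cytoplasmic p65 intensity ratio per well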); conditions: HUVEC TNFa-induced p65 nuclear translocation; cell count: measured here: nuclei count (cytotoxicity indicator), at 2.08 µM unless noted; inhibition: at 2 µM, stronger effect = higher value unless noted
# [2] = reduction of polyQ htt aggregates in cells – imaging, exon1htt(103Q)mCFP cells, high-content imaging, primary screen (AID 483;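 active means visual image review flags a hit and inhibition of aggregation exceeds 20%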;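 further: compound exposure lasted 3 days before fixation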;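 on nuclei count: percent of the per-plate median nuclei count of sample wells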); conditions: exon1htt(103Q)mCFP cell line, aggregate imaging, at 2 µM; inhibition of aggregation: stronger effect = higher value; nuclei count: measured here: cell count, toxicity
# [3] = endothelial E-selectin expression blockers – imaging, HUVEC, immunofluorescence, MLSMR starter and 10KST1 sets, primary screen (AID 487;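 active means visually confirmed hit in the image check and inhibition above 20%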;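 on inhibition: signal is fraction of cell area covered by stained E-selectin grains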;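 on nuclei count: 100% = median nuclei count of all wells on the same plate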); conditions: HUVEC TNFalpha-induced E-selectin immunofluorescence imaging, at 2 µM; inhibition: stronger effect = higher value; nuclei count: measured here: cell number, toxicity
# [4] = Primary imaging screen for DUSP6 inhibitors that restore phospho-Erk in transfected HeLa cells, chemical complementation (AID 609;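 active means compounds giving at least 50% inhibition in the cell-based MKP-3 phosphatase rescue imaging test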;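 on inhibition: phospho-Erk level distribution per well compared with pooled transfected vehicle control wells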); conditions: HeLa MKP-3 transfected, phospho-Erk imaging KS statistic, at 10 µM
# [5] = target: Dual specificity protein phosphatase 6 (Homo sapiens) (UniProt Q16828); assay: as above; conditions: HeLa MKP-3 transfected, phospho-Erk imaging KS statistic, at 10 µM, stronger effect = higher value
# Chain of Dual specificity protein phosphatase 6 (Homo sapiens) (Q16828 whole entry, looked up): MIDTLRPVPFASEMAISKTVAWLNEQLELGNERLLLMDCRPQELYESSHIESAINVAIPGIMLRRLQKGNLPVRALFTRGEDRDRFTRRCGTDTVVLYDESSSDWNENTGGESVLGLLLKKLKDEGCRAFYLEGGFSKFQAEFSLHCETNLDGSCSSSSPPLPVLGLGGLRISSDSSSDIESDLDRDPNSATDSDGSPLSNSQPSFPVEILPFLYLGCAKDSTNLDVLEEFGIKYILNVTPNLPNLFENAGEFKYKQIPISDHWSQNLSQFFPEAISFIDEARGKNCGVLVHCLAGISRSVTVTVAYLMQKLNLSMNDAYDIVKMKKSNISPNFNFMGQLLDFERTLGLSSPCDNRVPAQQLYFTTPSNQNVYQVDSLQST
# [6] = target: Voltage-gated potassium channel subunit beta-2 (Rattus norvegicus) (UniProt P62483); assay: inhibitors of rat Kvbeta2 reductase activity – biochemical, NADPH fluorescence, primary screen (AID 622;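 active means fluorescence slope higher than the sample average by over 3 SD, cut at about -0.22 in these data, passing the limit was not always enough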;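 further: slope of raw intensity against log time taken from 70 to 1610 s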); conditions: recombinant KvBeta, 4-cyanobenzaldehyde reduction, at 10 µM, stronger effect = higher value
# Chain of Voltage-gated potassium channel subunit beta-2 (Rattus norvegicus) (P62483 whole entry, looked up): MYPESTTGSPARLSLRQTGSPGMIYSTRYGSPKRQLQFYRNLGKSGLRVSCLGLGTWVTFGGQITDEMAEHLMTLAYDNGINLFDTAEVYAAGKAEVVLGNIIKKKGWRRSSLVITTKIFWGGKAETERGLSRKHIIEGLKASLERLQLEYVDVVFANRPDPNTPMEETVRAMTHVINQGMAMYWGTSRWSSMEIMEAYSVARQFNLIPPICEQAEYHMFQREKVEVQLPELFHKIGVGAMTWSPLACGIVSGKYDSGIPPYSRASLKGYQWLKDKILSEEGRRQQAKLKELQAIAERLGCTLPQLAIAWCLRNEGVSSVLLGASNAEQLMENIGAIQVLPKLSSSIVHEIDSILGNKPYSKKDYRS
# [7] = target: Voltage-gated potassium channel subunit beta-2 (Rattus norvegicus) (UniProt P62483); assay: enhancers of rat Kvbeta2 NADPH turnover – biochemical, NADPH fluorescence, primary screen (AID 623;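 active means NADPH fluorescence slope more negative than the mean of all samples by about 3 SD, 99.7% confidence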;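 further: fluorescence intensity change per second fitted from 20 to 320 s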); conditions: Recombinant KvBeta, NADPH fluorescence decrease slope, 10 min; at 10 µM; stronger effect = lower value
# [8] = target: Alpha-2C adrenergic receptor (Homo sapiens) (UniProt P18825); assay: compounds altering alpha2C-coupled GIRK flux – cell-based, HEK293 alpha2C/GIRK1/2, thallium flux, primary screen (AID 624;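 active means fluorescence slope after compound addition differing from the mean of all screened samples at 99.7% confidence, in either direction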;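 further: slope of fluorescence ratio to pre-addition baseline per second over 15 to 24 s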); conditions: thallium flux BTC fluorescence, at 10 µM, actives lie on both sides
# Chain of Alpha-2C adrenergic receptor (Homo sapiens) (P18825 whole entry, looked up): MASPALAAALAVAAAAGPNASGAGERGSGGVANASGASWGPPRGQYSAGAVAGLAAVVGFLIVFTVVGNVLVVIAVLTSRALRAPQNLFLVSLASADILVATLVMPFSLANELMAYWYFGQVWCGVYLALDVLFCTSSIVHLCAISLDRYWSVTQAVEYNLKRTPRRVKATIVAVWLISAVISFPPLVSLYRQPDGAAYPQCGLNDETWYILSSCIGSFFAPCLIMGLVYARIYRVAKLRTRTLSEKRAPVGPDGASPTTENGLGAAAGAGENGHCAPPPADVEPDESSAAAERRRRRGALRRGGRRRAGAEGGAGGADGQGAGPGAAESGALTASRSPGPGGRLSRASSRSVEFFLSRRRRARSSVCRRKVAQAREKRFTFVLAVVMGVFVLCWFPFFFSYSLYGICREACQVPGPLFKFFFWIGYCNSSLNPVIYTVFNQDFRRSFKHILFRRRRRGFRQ
# [9] = inhibitors of larval lipid processing in zebrafish, primary screen, whole organism, PED6 fluorescence, gall bladder and intestine (AID 686;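 active means a full or partial loss of lipid-probe fluorescence in the fish gall bladder, intestine or both, judged by eye; inactive means no fluorescence loss, or compound toxic to the fish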;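 further: larvae 5 to 7 days old with five fish per well; signal comes from phospholipase A2 cleavage of quenched PED6 carried via bile; overnight exposure to compound and PED6 before scoring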); conditions: Zebrafish larvae PED6 lipid processing, fluorescence scoring
# [10] = loss of swimming-algae plug formation – whole organism, Chlamydomonas reinhardtii, WT vs cilia-less mutant, absorbance, 96-well, primary screen (AID 463189); conditions: Chlamydomonas reinhardtii gravitaxis, OD600 absorbance, 2 days; at 10 µM; stronger effect = higher value;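 further: 0% = wild type cc124 cells in DMSO and 100% = ciliumless bld1 mutant cells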
# [11] = blockers of RIG-like receptor reporter activation – cell-based, Sendai virus stimulus, luciferase, 10K MLSCN set, TLR/RLR signaling modifier project, primary screen (AID 602276;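 active means inhibition at or above 50% at 10 µM; inactive means inhibition below 50%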;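 further: firefly luciferase from ISG56 promoter only with Renilla not read in this screen; 0% = Sendai virus plus DMSO and 100% = medium plus DMSO without virus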); conditions: HEK293 RL24 IRF3 luciferase reporter, at 10 µM, stronger effect = higher value
# [12] = TLR3 IRF3 reporter activation blockers – cell-based, poly I:C stimulus, luciferase, 10K MLSCN set, primary screen (AID 602277;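 active means inhibition of the reporter signal at or above 50%; inactive means inhibition below 50%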); conditions: HEK293-TLR3 RL24 IRF3 luciferase reporter, at 10 µM, stronger effect = higher value
# [13] = measured here: cell density z-score
# [14] = measured here: nuclear c-Myc green intensity z-score
# [15] = measured here: nuclear pErk red intensity z-score, stronger effect = higher value
# [16] = measured here: cell density z-score, cells stimulated with TPA for 15 min
# [17] = measured here: nuclear c-Myc green intensity z-score, cells stimulated with TPA for 15 min
# [18] = measured here: nuclear pErk red intensity z-score, stronger effect = higher value, cells stimulated with TPA for 15 min
Compound,cell count [1],inhibition [1],inhibition of aggregation [2],nuclei count [2],inhibition [3],nuclei count [3],"z-score [4, 13]","z-score [4, 14]","z-score [4, 15]",inhibition [5],fluorescence slope [6],NADPH fluorescence slope [7],slope [8],outcome [9],inhibition [10],inhibition [11],inhibition [12],"z-score [4, 16]","z-score [4, 17]","z-score [4, 18]"
c1ccc(Cn2ccnc2)cc1,630,3.1% (inactive),16.2% (inactive),94.6%,-120% (inactive),130%,1.25,-0.35,1.06,8% (inactive),-0.486 (inactive),3.7e-06 (inactive),0.00411 (inactive),inactive,-7.16% (inactive),20.5% (inactive),27.2% (inactive),–,–,–
CN1C[C@H](CNC(=O)OCc2ccccc2)C[C@@H]2c3cccc4c3c(cn4C)C[C@H]21,603,2.7% (inactive),-59.5% (inactive),111%,-32.3% (inactive),110%,-0.59,-0.701,1.38,1.38% (inactive),-0.508 (inactive),-3.6e-06 (inactive),0.0041 (inactive),inactive,0.679% (inactive) and 168% (active),1.55% (inactive),23.4% (inactive),–,–,–
Cc1c(N=Cc2c(O)n(CCc3ccc(F)cc3)c(=O)[nH]c2=O)c(=O)n(-c2ccccc2)n1C,647,-28% (inactive),–,–,-9.6% (inactive),155%,-1.16,-1.2,1.06,-0.624% (inactive),-0.389 (inactive),-4.5e-05 (inactive),0.0062 (inactive),active; weak signal in gallbladder and intestine,8% (inactive),–,–,–,–,–
Clc1ccc(CSC(Cn2ccnc2)c2ccc(Cl)cc2Cl)cc1 (configuration not stated),639,"3.8% [at 2 µM, stronger effect = higher value, 0% TNFa-plus-vehicle, 100% no-TNFa wells] (inactive)",-3.9% (inactive),108%,-57.9% (inactive),120%,–,–,–,10.2% [cells stimulated with TPA for 15 min] (inactive),-0.531 (inactive),-3.2e-05 (inactive),0.0071 (inactive),inactive; toxic [screened at 20 µM (by protocol)],31.3% (inactive),13.2% (inactive),7.53% (inactive),0.528,0.633,0.478
C=C1CC[C@@]2(O)[C@H]3Cc4ccc(O)c5c4[C@@]2(CCN3CC2CC2)[C@H]1O5,527,0.1% (inactive),-9.9% (inactive),99.2%,-20.4% (inactive),109%,0.737,1.29,-0.809,14.6% (inactive),-0.469 (inactive),-4e-05 (inactive),0.00496 (inactive),inactive,-15.6% (inactive),-6.04% (inactive),25% (inactive),–,–,–
CCOc1ccccc1-n1c(O)c(C=Nc2ccc(N(CC)CC)cc2)c(=O)[nH]c1=O,588,-15.7% (inactive),–,–,-43.1% (inactive),85.2%,2.24,-1.62,-0.873,6.04% (inactive),-0.43 (inactive),-9.6e-06 (inactive),0.0078 (inactive),inactive,7.21% (inactive),–,–,–,–,–
O=C1c2ccccc2C(=O)N1Cc1nc2ccccc2c(=O)n1-c1cccnc1,485,-17.5% (inactive),–,–,13.6% (inactive),113%,-1.74,-0.21,1.85,-4.27% (inactive),-0.469 (inactive),-1.2e-05 (inactive),0.00521 (inactive),inactive,6.55% (inactive),–,–,–,–,–
CCCCOCCCn1c(N)c(C(=O)OCCOC)c2nc3ccccc3nc21,525,-11.4% (inactive),–,–,-48% (inactive),152%,-0.11,-0.345,0.203,15.5% (inactive),-0.052 (inactive),-3.5e-06 (inactive),0.00403 (inactive),inactive,29.3% (inactive),–,–,–,–,–
C=CCC1(CN2CCCCCC2=O)C(=O)NC(=O)NC1=O,656,4% (inactive),–,–,-118% (inactive),148%,-0.0973,0.0168,-1.06,11.3% (inactive),-0.517 (inactive),-6.8e-05 (inactive),0.00505 (inactive),inactive,-7.71% (inactive),–,–,–,–,–
O=C(Nc1ccncc1)c1c(O)c2ccccc2n(Cc2ccccc2)c1=O,544,"-4.5% [at 2 µM, stronger effect = higher value, 0% TNFa-plus-vehicle, 100% no-TNFa wells] (inactive)",–,–,-23.1% (inactive),145%,–,–,–,10.5% [cells stimulated with TPA for 15 min] (inactive),-0.32 (inactive),2.5e-05 (inactive),0.00467 (inactive),inactive [screened at 20 µM (by protocol)],30.8% (inactive),–,–,-0.126,-1.62,-0.473
O=c1[nH]c(O)c(C=NC2CCN(Cc3ccccc3)CC2)c(=O)[nH]1,422,0.5% (inactive),–,–,-125% (inactive),167%,0.26,-1.34,-0.141,4.25% (inactive),-0.409 (inactive),-7.4e-05 (inactive),0.00643 (inactive),inactive,-1.61% (inactive),–,–,–,–,–
CCN(CC)CCCC(C)N=C(c1ccccc1)c1c(O)n(C)c(=O)n(C)c1=O (configuration not stated),617,-1.4% (inactive),–,–,-14.1% (inactive),134%,0.00172,-0.468,1.57,-1.12% (inactive),-0.507 (inactive),-7.1e-05 (inactive),0.00446 (inactive),inactive,8.34% (inactive),–,–,–,–,–

# — PubChem BioAssay
